Here are results for ten compounds from PubChem BioAssay (NCI).

Assay [1] can be described thus: NCI Yeast Anticancer Drug Screen. Data for the rad50 strain (AID 155).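 Also: 0% = growth of vehicle-only cultures of the same strain.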 Particulars: S. cerevisiae rad50 strain growth inhibition, stronger effect = higher value. A digest of the protocol:
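DNA repair mutant yeast, compound exposure, growth read-out; inhibition is taken relative to vehicle.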

Assay [2] can be described thus: NCI Yeast Anticancer Drug Screen. Data for the sgs1 mgt1 strain (AID 161).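 Also: 0% = growth of cultures given vehicle only.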 Particulars: S. cerevisiae sgs1 mgt1 strain, stronger effect = higher value. A digest of the protocol:
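Genetically altered yeast, compound exposure, growth inhibition relative to vehicle.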

The nature of assay [3]: NCI Yeast Anticancer Drug Screen. Data for the cln2 rad14 strain (AID 165).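 Also: 0% = growth equal to vehicle treated cultures.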 The following applies: S. cerevisiae cln2 rad14 strain, stronger effect = higher value. In a few lines: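 The screen exposed genetically defined yeast (cln2 rad14) to test compounds and scored growth inhibition relative to vehicle-treated controls.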
Assay [4] is described as follows: NCI Yeast Anticancer Drug Screen. Data for the bub3 strain (AID 167). Particulars: S. cerevisiae bub3 mutant strain, stronger effect = higher value. In a few lines:
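In this screen, a yeast mutant lacking normal mitotic checkpoint function is challenged with compound. Relative growth versus vehicle gives the inhibition value.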

Assay [5] can be described thus: NCI Yeast Anticancer Drug Screen. Data for the mlh1 rad18 strain (AID 175). The following applies: S. cerevisiae mlh1 rad18 strain growth inhibition, stronger effect = higher value. A digest of the protocol: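 Compound-treated yeast growth, normalised to vehicle controls. Strain bears defined DNA repair mutations.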
Assay [6] is described as follows: NCI Yeast Anticancer Drug Screen. Data for the mec2-1 strain (AID 157). The following applies: S. cerevisiae mec2-1 strain, stronger effect = higher value. In a few lines: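 Cells of the genetically defined mec2-1 yeast strain are incubated with test compound. Inhibition of growth is calculated against vehicle-treated controls.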
Where [7] appears, read: at 5.0 µM (retest, dose inferred, filed as 0.5).
[8] abbreviates: at 50.0 µM (retest, dose inferred, filed as 5.0).

Each structure is given as a SMILES string. Compounds without any hit were thinned out: in the full panel of roughly 79,000, 15% have a hit. Unmarked numbers belong to inactive results. The source made the active and inactive calls. Rule as the data show it: active = growth inhibition above about 70%; inactive = the rest.

In the case of `CC(=O)c1cc(-c2ccccc2)nc2ccccc12`, the growth inhibition in assay [1] (setting [7]) was -5%; in assay [1] (setting [8]), 38%; in assay [1] (at 50.0 µM) it was 89.2% (active); in assay [2] (setting [7]), 12%; in assay [2] (setting [8]), 80% (active); in assay [2] (at 50.0 µM), 98.2% (active). The growth inhibition in assay [3] (setting [7]) was -25%; in assay [3] (setting [8]), 35%; in assay [3] (at 50.0 µM), 74.5% (active); in assay [4] (setting [7]), -28%; in assay [4] (setting [8]), 87% (active); in assay [4] (at 50.0 µM), 87% (active). The values for the growth inhibition in assay [5] (setting [7]), in assay [5] (setting [8]) and in assay [5] (at 50.0 µM) were 4%, 88% (active) and 97.1% (active), respectively.

`O=C(NCCc1c(-c2ccccc2)[nH]c2ccccc12)C(F)(F)F`: the growth inhibition in assay [1] (setting [7]) was 11%; in assay [1] (at 50.0 µM), 46.6%; in assay [6] (setting [7]), -3%; in assay [6] (at 50.0 µM), 49.8%; in assay [2] (setting [7]), 10%; in assay [2] (at 50.0 µM), 79.5% (active). The growth inhibition in assay [3] (setting [7]) is -2%; in assay [3] (at 50.0 µM), 59.2%; in assay [4] (setting [7]), -10%; in assay [4] (at 50.0 µM), 72.5% (active); in assay [5] (setting [7]), 3%; in assay [5] (at 50.0 µM) it was 60.3%.

In the case of `CN(C)c1ccc(C2C=C(c3ccccc3)Oc3ccccc32)cc1` (centres undefined), the growth inhibition was 97% (active) in assay [1] (setting [7]); 96% (active) in assay [1] (setting [8]); 96.7% (active) in assay [1] (at 50.0 µM); 94% (active) in assay [6] (setting [7]); 96% (active) in assay [6] (setting [8]); 97% (active) in assay [6] (at 50.0 µM). Further, the growth inhibition in assay [3] (setting [7]) is 92% (active); in assay [3] (setting [8]) it was 94% (active); in assay [3] (at 50.0 µM), 95.8% (active); in assay [4] (setting [7]), 93% (active); in assay [4] (setting [8]) it was 97% (active); in assay [4] (at 50.0 µM), 95.8% (active). Moreover, the growth inhibition in assay [5] (setting [7]) was 95% (active); in assay [5] (setting [8]), 96% (active); in assay [5] (at 50.0 µM), 96.8% (active).

Consider `O=C(O)/C(=C\c1ccc(F)cc1)c1ccccc1`, for which the growth inhibition in assay [6] (setting [7]) was -18%; in assay [6] (setting [8]), -9%; in assay [6] (at 50.0 µM) it was 64.9%; in assay [2] (setting [7]), -4%; in assay [2] (setting [8]), -16%; in assay [2] (at 50.0 µM) it was 11.9%. Also, the growth inhibition in assay [3] (setting [7]) was 29%; in assay [3] (setting [8]), 11%; in assay [3] (at 50.0 µM), 38.8%; in assay [4] (setting [7]), 3%; in assay [4] (setting [8]) it was 28%; in assay [4] (at 50.0 µM) it was 70.8% (active). Also, the results for the growth inhibition in assay [5] (setting [7]), in assay [5] (setting [8]) and in assay [5] (at 50.0 µM) were -12%, 9% and 50.2%, respectively.

With `N#[N+]c1ccc2c(S(=O)(=O)Oc3ccc(C(=O)c4ccccc4)c(OS(=O)(=O)c4cccc5c([O-])c([N+]#N)ccc45)c3)cccc2c1[O-]`, the growth inhibition in assay [1] (setting [7]) is -10%; in assay [1] (setting [8]) it was 46%; in assay [1] (at 50.0 µM), 82.5% (active); in assay [2] (setting [7]), 1%; in assay [2] (setting [8]) it was 59%; in assay [2] (at 50.0 µM), 77.2% (active). In addition, the growth inhibition in assay [3] (setting [7]) is 36%; in assay [3] (setting [8]), 45%; in assay [3] (at 50.0 µM), 84% (active); in assay [4] (setting [7]), -3%; in assay [4] (setting [8]), 31%; in assay [4] (at 50.0 µM), 77.1% (active). Besides, the growth inhibition in assay [5] (setting [7]) was -13%; in assay [5] (setting [8]), 4%; in assay [5] (at 50.0 µM) it was 72.7% (active).

On to `COc1ccc(C(C#N)=C2C=CC(=NOC(=O)Nc3ccccc3)C=C2)cc1`, for which the growth inhibition in assay [1] (setting [7]) was 41%; in assay [1] (setting [8]), 82% (active); in assay [1] (at 50.0 µM) it was 88.4% (active); in assay [2] (setting [7]), 68%; in assay [2] (setting [8]), 96% (active); in assay [2] (at 50.0 µM), 94.8% (active). For the same compound, the growth inhibition in assay [3] (setting [7]) was 4%; in assay [3] (setting [8]), 91% (active); in assay [3] (at 50.0 µM), -1.4%; in assay [4] (setting [7]), 12%; in assay [4] (setting [8]), 37%; in assay [4] (at 50.0 µM), 69.1%. The growth inhibition is 33% in assay [5] (setting [7]), 91% (active) in assay [5] (setting [8]) and 96.3% (active) in assay [5] (at 50.0 µM).

Regarding `S=C(N/N=C/c1ccccn1)Nc1ccccn1`, the growth inhibition in assay [6] (setting [7]) is -2%; in assay [6] (setting [8]), 99% (active); in assay [6] (at 50.0 µM), 92.9% (active); in assay [2] (setting [7]), 3%; in assay [2] (setting [8]) it was 99% (active); in assay [2] (at 50.0 µM) it was 91.5% (active). The growth inhibition in assay [3] (setting [7]) was -15%; in assay [3] (setting [8]) it was 98% (active); in assay [3] (at 50.0 µM), 88.5% (active); in assay [4] (setting [7]), -2%; in assay [4] (setting [8]) it was 98% (active); in assay [4] (at 50.0 µM), 90.9% (active). Moreover, the growth inhibition in assay [5] (setting [7]) was -3%; in assay [5] (setting [8]), 96% (active); in assay [5] (at 50.0 µM), 90.1% (active).

`CN(C)CCCNc1ccc2c(=O)n(CCN(C)C)c(=O)n3c4ccccc4c(=O)c1c23`: the growth inhibition in assay [1] (setting [7]) was 42%; in assay [1] (setting [8]) it was 69%; in assay [1] (at 50.0 µM) it was 71.7% (active); in assay [2] (setting [7]), 28%; in assay [2] (setting [8]), 18%; in assay [2] (at 50.0 µM) it was 26.2%. In addition, the growth inhibition in assay [3] (setting [7]) is 40%; in assay [3] (setting [8]), 24%; in assay [3] (at 50.0 µM), 58.6%; in assay [4] (setting [7]) it was 61%; in assay [4] (setting [8]), 37%; in assay [4] (at 50.0 µM) it was 40.9%. Also, the growth inhibition in assay [5] (setting [7]) was 55%; in assay [5] (setting [8]) it was 61%; in assay [5] (at 50.0 µM), 25.4%.

On to `N#CSCc1c(Cl)cccc1Cl`, for which the growth inhibition in assay [1] (setting [7]) is 57%; in assay [1] (setting [8]), 59%; in assay [1] (at 50.0 µM) it was 81.7% (active); in assay [6] (setting [7]), 40%; in assay [6] (setting [8]), 48%; in assay [6] (at 50.0 µM), 75.8% (active). The growth inhibition is 68% in assay [3] (setting [7]); 94% (active) in assay [3] (setting [8]); 64.5% in assay [3] (at 50.0 µM); 64% in assay [4] (setting [7]); 95% (active) in assay [4] (setting [8]); 79.1% (active) in assay [4] (at 50.0 µM). For the same compound, the growth inhibition in assay [5] (setting [7]) was 30%; in assay [5] (setting [8]), 48%; in assay [5] (at 50.0 µM) it was 79.8% (active).

In the case of `Cc1ccc(N)c(Cc2c(O)ccc3ccccc23)c1`, the growth inhibition was 4% in assay [6] (setting [7]); 75% (active) in assay [6] (setting [8]); 98.7% (active) in assay [6] (at 50.0 µM); 1% in assay [2] (setting [7]); 79% (active) in assay [2] (setting [8]); 98.8% (active) in assay [2] (at 50.0 µM). For the same compound, the growth inhibition was -7% in assay [3] (setting [7]); 64% in assay [3] (setting [8]); 98.5% (active) in assay [3] (at 50.0 µM); 0% in assay [4] (setting [7]); 66% in assay [4] (setting [8]); 98.7% (active) in assay [4] (at 50.0 µM).
